Among the data in PubChem BioAssay (NCATS) are Potency, activity, negative = cell killing and outcome values, retold here.

Assay [1] has as its system MKL-1. The experiment in a line: qHTS assay to identify novel small-molecules to repurpose for Merkel cell carcinoma treatment (AID 1296009). Further: nearly all actives have a fitted effect of over 60% in size. Conditions: MCC and control cell lines, CellTiter-Glo viability, 72 h; series mostly up to 46 µM. An outline of the steps:
(§1)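 qHTS format: cells treated with library compounds in DMSO across 8 (NPC) or 11 (MIPE) concentrations. Readout after 72 hr at 37 degree celsius was CellTiter-Glo luminescence.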
In general terms: Quantitative high-throughput screening tests each substance at several concentrations.

Assay [2] concerns MKL-2. Described as above. As to conditions: MCC and control cell lines, CellTiter-Glo viability, 72 h; series mostly up to 46 µM. An outline of the steps:
as §1
On the technique in general: Cellular ATP, detected with luciferase, serves as a proxy for viable cell number.

The subject of assay [3] is UISO. The description is as above. As to conditions: MCC and control cell lines, CellTiter-Glo viability, 72 h; series mostly up to 46 µM. An outline of the steps:
as §1

The subject of assay [4] is WaGa. The assay is described as above. Conditions: MCC and control cell lines, CellTiter-Glo viability, 72 h; series mostly up to 46 µM. In short, it runs like this:
as §1

Assay [5] deals with C33A. In words: Primary qHTS to identify gynecologic anti-cancer compounds using libraries of approved drugs and bioactive compounds (AID 1345084). Further: nearly all actives have a fitted effect of over 55% in size. As to conditions: Gynecologic cancer cell panel viability, ATPlite luminescence, 48 h; series mostly up to 57.5 µM. In short, it runs like this:
(§2)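 Cells, 1,000 per well, plated 16 h, then exposed 48 h at 37 C to compounds. Viability by ATPlite luminescence after 15 min at room temperature.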

For assay [6], the system named is CAOV3. The description is as above. Conditions: Gynecologic cancer cell panel viability, ATPlite luminescence, 48 h; series mostly up to 57.5 µM. In short, it runs like this:
as §2

Assay [7] deals with CASKI. The assay is described as above. Conditions: Gynecologic cancer cell panel viability, ATPlite luminescence, 48 h; series mostly up to 57.5 µM. In short, it runs like this:
as §2

Assay [8] relates to Es-2. The assay is described as above. As to conditions: Gynecologic cancer cell panel viability, ATPlite luminescence, 48 h; series mostly up to 57.5 µM. An outline of the steps: as §2
Assay [9] deals with HeLa. The assay is described as above. As to conditions: Gynecologic cancer cell panel viability, ATPlite luminescence, 48 h; series mostly up to 57.5 µM. In short, it runs like this: as §2
Assay [10] relates to Hek293T. Described as above. As to conditions: Gynecologic cancer cell panel viability, ATPlite luminescence, 48 h, control line for the selectivity index; series mostly up to 57.5 µM. An outline of the steps: as §2
Assay [11] deals with JEG-3. Described as above. As to conditions: Gynecologic cancer cell panel viability, ATPlite luminescence, 48 h; series mostly up to 57.5 µM. An outline of the steps:
as §2

The subject of assay [12] is OV90. The assay is described as above. Conditions: Gynecologic cancer cell panel viability, ATPlite luminescence, 48 h; series mostly up to 57.5 µM. In short, it runs like this:
as §2

Assay [13] concerns PA-1. The assay is described as above. As to conditions: Gynecologic cancer cell panel viability, ATPlite luminescence, 48 h; series mostly up to 57.5 µM. An outline of the steps:
as §2

The test system of assay [14] is SKOV3. The description is as above. As to conditions: Gynecologic cancer cell panel viability, ATPlite luminescence, 48 h; series mostly up to 57.5 µM. An outline of the steps: as §2
Assay [15] deals with Tov-21-G. Described as above. As to conditions: Gynecologic cancer cell panel viability, ATPlite luminescence, 48 h; series mostly up to 57.5 µM. An outline of the steps: as §2
The subject of assay [16] is Tov112D. Described as above. As to conditions: Gynecologic cancer cell panel viability, ATPlite luminescence, 48 h; series mostly up to 57.5 µM. In short, it runs like this:
as §2

Assay [17] can be described thus: Drug repurposing screens with cells derived from glioblastoma tumor samples (AID 1345199). Further: nearly all actives have a fitted effect of over 40% in size. As to conditions: GBM patient neurospheres viability, ATP luminescence, 48 h. An outline of the steps: (§3)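 Four patient lines of CD133+ GBM neurospheres were screened at several concentrations; hits were retested in those lines plus three slower-growing GBM lines, using 48-hour treatment and ATP-based viability.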

Assay [18] has as its system astro. Described as above. Conditions: viability, ATP luminescence, 48 h; series mostly up to 45.9 µM. An outline of the steps:
as §3

For assay [19], the system named is NIH3T3. In words: qHTS assay to identify novel small-molecules to repurpose for Merkel cell carcinoma treatment (AID 1296009). Further: nearly all actives have a fitted effect of over 60% in size. As to conditions: MCC and control cell lines, CellTiter-Glo viability, 72 h; at 44.8 µM (top of the series) unless noted. In short, it runs like this:
as §1

Where [20] appears, read: at 20 µM (top of the series), tumour line C.
Where [21] appears, read: at 21.2 µM (top of the series), tumour line B.
Setting [22] is: at 46.1 µM (top of the series), tumour line C.

Inconclusive results are not listed. Unmarked numbers belong to inactive results. Activity calls are given as the source filed them. The call rests on the fitted dose curve; in most records, active means well fitted curve in the direction sought with a large enough effect; inconclusive means small, poorly fitted or top-dose-only effect, or another doubt; inactive means no such curve, though single readings can be large; an effect the other way counts as inactive or inconclusive.
On the % scale 0 is the no-effect control and ±100 the full control effect; potency means the concentration at half of the fitted maximal effect.

Take `O=c1n(CCCN2CCN(c3cccc(Cl)c3)CC2)nc2ccccn12`: the Potency entry in [1], in assay [2], in [3], in assay [4], in assay [5] and in [6] was “inactive” each time. For the same molecule, the Potency entry in assay [7], in assay [8], in assay [9], in [10], in [11] and in [12] was “inactive” throughout. The Potency result in assay [13], in [14], in assay [15], in [16] and in [18] was “inactive” throughout. Also, the activity, negative = cell killing was -4.25% in assay [17] (setting [20]); -8.69% in [17] (setting [21]); 3.95% in [17] (at 21.2 µM (top of the series), tumour line D).

Consider `Cn1c(=O)c(F)c(Nc2ccc(I)cc2F)c2c(=O)n(C[C@@H](O)CO)cnc21`, for which the Potency result in assay [1], in assay [3] and in assay [4] was “inactive” in each case.

Turning to `COc1ccc(-c2oc3cc(OC)ccc3c2C(=O)c2ccc(C#N)cc2)cc1`, the Potency entry in [1], in [3] and in assay [4] was “inactive” each time. Also, the molecule was classed as inactive in [19].

Take `COc1cc2nccc(Oc3ccc(NC(=O)NC4CC4)c(Cl)c3)c2cc1C(N)=O`: the Potency in assay [1] was 2.64 µM (active); in assay [2] it was 9.35 µM (active); in [3], 18.7 µM (active); in assay [4], 1.48 µM (active). Moreover, the Potency entry in [5], in assay [6], in assay [7], in assay [8], in assay [9] and in assay [10] was “inactive” each time. For the same molecule, the Potency entry in [11], in assay [12], in [13], in assay [14], in [15] and in assay [16] was “inactive” throughout.

As to `Oc1ccc(C2CNCCc3c2cc(O)c(O)c3Cl)cc1` (stereo not drawn), the Potency entry in [5], in assay [7], in assay [8], in assay [9], in assay [10] and in [11] was “inactive” throughout. For the same molecule, the Potency result in [12], in assay [13], in assay [14], in assay [15], in assay [16] and in [18] was “inactive” each time. In addition, the activity, negative = cell killing in assay [17] (setting [22]) is 2.51%.

For `Nc1nc2c(ncn2COCCO)c(=O)[nH]1`, the Potency entry in assay [5], in assay [6], in assay [8], in [9], in assay [10] and in [11] was “inactive” in each case. The Potency entry in [12], in [13], in [14], in [15], in assay [16] and in assay [18] was “inactive” each time. Moreover, the activity, negative = cell killing in assay [17] (setting [20]) was -13.6%; in [17] (setting [21]), -4.96%; in [17] (at 21.3 µM (top of the series), tumour line A) it was -33.2%.

`CN(C(=O)c1ccc(F)cc1C(F)(F)F)C1CCN(c2nnc(-c3ccnn3C)c3ccccc23)CC1`: the Potency result in [1], in [2], in assay [3], in assay [4], in assay [5] and in assay [6] was “inactive” each time. Besides, the Potency result in assay [7], in assay [8], in assay [9], in [10], in [11] and in assay [12] was “inactive” in each case. For the same molecule, the Potency entry in assay [13], in assay [14], in assay [15] and in assay [16] was “inactive” throughout.

With `Cc1cc(-c2ccc(CC(=O)Nc3ccc(-c4cccnc4)cc3)cc2)ccn1`, the Potency result in assay [1] and in assay [4] was “inactive” each time.

With `CCOC(=O)N1CCC(=C2c3ccc(Cl)cc3CCc3cccnc32)CC1`, the Potency result in assay [1], in assay [2], in assay [3], in assay [5], in assay [6] and in assay [7] was “inactive” throughout. The Potency result in assay [10], in assay [11] and in assay [12] was “inactive” in each case. Further, the activity, negative = cell killing is -28.2% in assay [17] (at 45.9 µM (top of the series), tumour line B) and -20.3% in assay [17] (setting [22]). Further, in assay [17] (tumour line A), the Potency was 10 µM (active).

In the case of `CC(=O)Oc1ccccc1C(=O)O`, the Potency entry in [1], in [2], in assay [3], in [4], in assay [5] and in assay [6] was “inactive” in each case. For the same molecule, the Potency entry in [7], in assay [8], in assay [9], in assay [10], in assay [11] and in assay [12] was “inactive” each time. The Potency entry in assay [13], in assay [14], in [15], in assay [16] and in [18] was “inactive” throughout. The activity, negative = cell killing in [17] (at 45.9 µM (top of the series), tumour line D) was -4.86%; in assay [17] (at 46 µM (top of the series), tumour line A), -15.2%; in assay [17] (setting [22]), -19.2%.

With `Cc1cnc(Nc2ccc(OCCN3CCCC3)cc2)nc1Nc1cccc(S(=O)(=O)NC(C)(C)C)c1`, the Potency entry in assay [1], in [3] and in assay [4] was “inactive” in each case. Moreover, the molecule was classed as inactive in assay [19]. Also, the Potency in [6] was 10 µM (active); in [7] it was 14.1 µM (active); in assay [9], 7.08 µM (active); in [11], 12.6 µM (active); in assay [12], 17.8 µM (active); in [13], 8.91 µM (active). The Potency in [14] is 7.94 µM (active); in assay [15], 7.94 µM (active); in assay [16], 11.2 µM (active).

With `CN(C)c1ccc(Nc2nc(N)n(C(=O)c3c(F)cccc3F)n2)cc1`, the Potency result in assay [2], in assay [3], in assay [5], in assay [6], in assay [7] and in [8] was “inactive” in each case. Further, the Potency entry in assay [10], in assay [11], in [12], in assay [13], in assay [14] and in [15] was “inactive” throughout. Besides, the Potency entry in assay [16] was “inactive”. In assay [9], the Potency is 12.6 µM (active).
